Assay outcomes: PubChem BioAssay, National Center for Advancing Translational Sciences (NCATS)
Shown are actives, neighbours in structure and some others; about 21% of the full set was active somewhere.
ClpP mod: qHTS Assay for Activators of ClpP; actives 1.9% (n = 340,000); AID 651965, 2013; Potency, µM (top dose mostly 57.5 µM), inactives show top-dose activity change, negative = active; purified B. subtilis ClpP, FRET peptide cleavage, 20 min; ATP-dependent Clp protease proteolytic subunit (Bacillus subtilis (strain 168)), P80244; active means well fitted falling curve with a large enough effect; inconclusive means small, poorly fitted or top-dose-only effect; inactive means no such curve, though single readings can be large or run the other way; further: potency means the concentration at half of the fitted maximal effect; the source files actives as falling curves though it sought activators and does not explain the sign; nearly all actives have a fitted effect of over 65% in size
Target sequence (P80244 whole entry, looked up): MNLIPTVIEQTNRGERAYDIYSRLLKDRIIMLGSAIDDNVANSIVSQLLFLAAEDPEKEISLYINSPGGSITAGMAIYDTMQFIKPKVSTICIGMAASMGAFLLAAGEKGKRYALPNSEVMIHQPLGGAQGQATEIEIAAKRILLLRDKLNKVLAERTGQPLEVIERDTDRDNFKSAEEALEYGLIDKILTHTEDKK
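FRET quenching reversal measured ClpP activation: 10 microg/mL B. subtilis ClpP at pH 8 with the FRET-FV decapeptide, read at 430 nm after 320 nm excitation. The 20-min minus 0-min signal was scaled between DMSO/no-enzyme wells and ADEP (5.8 microM final).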
TDP1 cell CPT: growth inhibition of DT40 Tdp1-/-;hTDP1 cells with camptothecin (screen for TDP1 inhibitors) | chicken DT40 Tdp1-/-;hTDP1 cells + 20 nM CPT, ATP luminescence, 48 h | actives 12% (n = 420,000) | Potency, µM (doses to about 46.2 µM), inactives show at the highest dose activity change, negative = growth inhibition, most hits filed as inhibitors; further: potency means the concentration at half of the fitted maximal effect; on the % scale 0 is the no-effect control and ±100 the full control effect; nearly all actives have a fitted effect of over 55% in size
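Cell growth measured by CellTiter-Glo luminescence after a minimum 48 h, 37 C compound exposure with 20 nM CPT in Tdp1-knockout DT40 cells stably expressing hTDP1, seeded 400/well; qHTS titration format.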
DRD3 agonist: activates the human D3 dopamine receptor. P35462. actives 0.58% (n = 410,000). D3R DiscoveRx beta-arrestin cells, luminescence, 90 min. max activation, %; in the data active means max activation above about 30%; further: 0% is about no effect
Target sequence (P35462 whole entry, looked up): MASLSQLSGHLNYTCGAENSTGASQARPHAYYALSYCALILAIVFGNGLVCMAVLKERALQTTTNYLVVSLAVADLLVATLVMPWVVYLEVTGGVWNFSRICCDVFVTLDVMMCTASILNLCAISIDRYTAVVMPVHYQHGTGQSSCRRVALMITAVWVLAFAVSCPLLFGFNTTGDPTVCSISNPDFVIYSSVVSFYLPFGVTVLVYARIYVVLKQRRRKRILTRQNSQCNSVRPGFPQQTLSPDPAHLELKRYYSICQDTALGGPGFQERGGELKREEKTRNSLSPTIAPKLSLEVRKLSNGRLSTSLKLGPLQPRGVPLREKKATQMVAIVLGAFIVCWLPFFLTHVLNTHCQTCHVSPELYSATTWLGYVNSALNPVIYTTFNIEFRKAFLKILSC
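Agonist-mode cell screen: cells plated at 1500/well and incubated overnight at 37 °C, then exposed to library compounds for 90 min at 37 °C. Detection reagent was added for 30–60 min at room temperature, and luminescence was read.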
DRD3 antagonist: D3 dopamine receptor (human) antagonism; P35462; max response, negative = inhibition, %; actives 2.5% (n = 360,000); D3R cells, DiscoveRx beta-arrestin luminescence, antagonist mode; stronger effect = lower value; in the data active means max response below about -50%; inconclusive means no clear call, values can overlap the other calls; further: on the % scale 0 is the no-effect control and ±100 the full control effect
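Cells expressing the human receptor were seeded at 1500 cells/well, incubated overnight at 37 degrees C in 5% CO2, then exposed to library compounds with dopamine controls for 90 minutes at 37 degrees C before luminescent detection.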
TDP1 cell noCPT: qHTS for Inhibitors of human tyrosyl-DNA phosphodiesterase 1 (TDP1): qHTS in cells in absence of CPT | DT40 Tdp1-/- hTDP1 cells, no CPT, ATP luminescence, 48 h | Potency, µM (titrated, usually from 46.2 µM), for inactives: top-dose activity change, negative = growth inhibition, most hits filed as inhibitors | actives 15% (n = 420,000) | AID 686978, 2013; further: potency means the concentration at half of the fitted maximal effect; on the % scale 0 is the no-effect control and ±100 the full control effect; nearly all actives have a fitted effect of over 55% in size
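Chicken DT40 Tdp1-/- cells complemented with human TDP1, screened without camptothecin (DMSO vehicle only), 400 cells/well. Compounds pin-transferred, cells incubated at 37 °C for at least 48 hr. Growth read as ATP-dependent luminescence (CellTiter-Glo, 30 min at RT).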
IL1B secr inh: inhibitors of inflammasome signaling (IL-1 beta secretion) | THP-1 LPS/ATP IL-1B secretion, AlphaLISA, 16 h; stronger effect = lower value | actives 4.7% (n = 360,000) | activity change, % at 57.5 µM; in the data active means activity change below about -50%; inconclusive means mostly about -30% to -49%; further: on the % scale 0 is the no-effect control and ±100 the full control effect
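Secreted IL-1B measured by AlphaLISA bead assay after 16 h compound exposure of THP-1 cells; compounds (final up to 57.5 uM) added 1 h before LPS (250 ng/mL) and ATP (1.25 mM) stimulation; lower signal means less secretion.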
* marks the source's active call; other numbers are inactive results; ? = inconclusive; . = not tested or not shown; [ ] = another dose, or the depositor's remark. Unless noted, the call rests on the fitted dose curve; in most records, active means well fitted inhibition curve with a large enough effect; inconclusive means small, poorly fitted or top-dose-only effect; inactive means flat fitted curve, though single readings scatter.

SMILES	ClpP mod	TDP1 cell CPT	DRD3 agonist	DRD3 antagonist	TDP1 cell noCPT	IL1B secr inh
COc1cc(/C=N/NS(=O)(=O)c2ccccc2)ccc1OS(=O)(=O)c1ccc(C)cc1	-0.7%	1.1%	2.0	-10.0	-5.7%	-3.6
COc1ccccc1CNC(=O)c1ccc2c(c1)CCN2S(=O)(=O)c1ccccc1	1.0%	?	-9.0	.	8.2µM*	.
COc1ccc(C2c3c(oc4ccc(Cl)cc4c3=O)C(=O)N2CCCN(C)C)cc1OC (configuration not stated)	-28.6%	-14.6%	-5.2	.	?	.
O=CN1c2ccccc2CSc2ccccc21	1.2%	-18.0%	-9.7	-4.7	-15.7%	13.9
COc1ccc(/C(C)=N/NC(=S)NCc2ccco2)cc1	0.9%	2.91µM*	0.5	7.4	1.46µM*	-25.8
CCOC(=O)c1c(C)oc2nc(C)nc(NCc3cccc(Cl)c3)c12	-1.4%	?	1.3	.	20.6µM*	.
COc1cccc(C(O)c2nc(-c3ccccc3C)cs2)c1 (configuration not stated)	0.5%	?	4.9	-8.1	18.4µM*	21.8
CCCNC(=O)c1ccc2c(c1)N(Cc1cccc(C)c1)C(=O)c1ccccc1S2	-0.1%	-13.8%	-21.1	.	-12.0%	.
Cc1ccnc(OC(C(=O)O)C(OCc2ccccc2)(c2ccccc2)c2ccc(C(F)(F)F)cc2)n1 (configuration not stated)	-1.4%	20.6µM*	10.6	23.5	?	9.2
COc1cccc(/C=N/n2c(-c3ccco3)nc3ccccc3c2=O)c1	-3.0%	?	6.4	25.4	18.4µM*	1.6
NC(CSCC(=O)O)C(=O)O (configuration not stated)	.	-7.7%	0.2	.	-2.8%	.
COc1ccc(NC(=O)CN(C)C(=O)COc2ccccc2Cc2ccccc2)cc1	-0.4%	25.9µM*	-23.0	-6.9	18.4µM*	-2.6
O=C(O)c1ccccc1NSc1ccccc1[N+](=O)[O-]	.	9.4%	-3.4	-11.4	-23.4%	34.2
O=S(=O)(c1ccccc1)c1nc(-c2ccc(Cl)cc2Cl)oc1N1CCCCCC1	?	23.1µM*	61.1*	.	18.4µM*	.
O=S(=O)(c1ccccc1)N1CCC2(CC1)CN(Cc1ccccc1)C2	.	-6.0%	.	.	?	.
CCc1nnc(NC(=O)c2ccccc2NC(=O)C2CCN(C(=O)c3ccco3)CC2)s1	-11.5%	14.1µM*	.	.	11.2µM*	.
O=C(CN(c1cccc(C(F)(F)F)c1)S(=O)(=O)c1ccc(Cl)c([N+](=O)[O-])c1)NCc1ccccc1Cl	-2.6%	16.4µM*	-5.1	-22.9	16.4µM*	-100.0*
COC(=O)C1=C[C@@H](C(=O)OC)C2C3=C(C(=O)C24CCCCC4)[C@H](C)n2c(=O)n(-c4ccccc4)c(=O)n2[C@@H]3C1 (some centres not stated)	-1.1%	?	35.3*	27.6	?	-5.0
O=C(OCC(=O)c1ccc[nH]1)c1ccc(S(=O)(=O)C(F)F)cc1	-0.2%	3.3%	0.8	-5.0	6.7%	6.3
O=C(OCc1ccccc1)N1CCC2CC1c1c(-c3ccc(C(F)(F)F)cc3)cccc12 (configuration not stated)	0.5%	16.4µM*	9.1	21.8	?	-18.9
COc1ccc(/C=C/C(=O)Nc2ccc(OC)nc2)cc1	.	-1.1%	8.4	2.7	?	?
C=C[C@@]1(C)CC(=O)[C@@]2(O)[C@@]3(C)[C@@H](O)CCC(C)(C)[C@@H]3[C@H](O)[C@H](OC(C)=O)[C@@]2(C)O1	.	3.8%	.	.	?	.
Cc1ccsc1C(=O)NNC(=O)CCN1CCN(c2ccccc2)CC1	-6.0%	-0.4%	4.4	?	0.6%	11.5
O=C(O)c1ccc(NC2=C/C(=N/S(=O)(=O)c3cccs3)c3ccccc3C2=O)cc1	-0.3%	9.2µM*	-20.6	-83.9*	6.51µM*	-94.1*
Cc1ccc(N2CCN(C(=O)NC3CCCCC3)CC2)c(C)c1	.	?	-2.1	10.5	?	-11.0
SMILES	ClpP mod	TDP1 cell CPT	DRD3 agonist	DRD3 antagonist	TDP1 cell noCPT	IL1B secr inh
O=C(NCc1ccccc1)c1ccc2c(c1)CCN2S(=O)(=O)c1ccc(Cl)cc1	-0.7%	?	3.7	.	?	.
COc1cc2c(cc1OC)/C(=C/C(=O)N1CCOCC1)NC(C)(C)C2	12.6µM*	17.4%	-2.8	0.0	-23.6%	?
CCOC(=O)N(C)c1c(CC)nc2c(OCc3ccccc3OC)cccn12	0.7%	20.6µM*	-2.0	-9.9	16.4µM*	21.2
CCOCC(=O)Nc1cc(S(=O)(=O)N2CCOCC2)ccc1N1CCCCC1	.	14.6µM*	5.2	15.0	16.4µM*	8.2
Cc1ccnc(Nc2nc(-c3sc(C)nc3C)cs2)c1	.	14.6µM*	13.4	-0.4	?	-100.3*
CCNc1nc(NCC)n2c(SCC(=O)Nc3cc(OC)ccc3OC)nnc2n1	-3.3%	?	-10.5	-19.7	-17.6%	-7.0
COc1cc(C2c3[nH]c4ccccc4c3C[C@H]3C(=O)N(C4CC4)CC(=O)N23)ccc1OC(C)C (some centres not stated)	.	?	-7.3	-0.1	-25.2%	?
c1ccc(-c2cnnn2-c2ccccc2)cc1	0.7%	-15.4%	0.9	1.2	-10.4%	9.7
COc1cccc(N2CC(C(=O)Nc3nnc(SCc4cccnc4)s3)CC2=O)c1 (configuration not stated)	12.6µM*	-15.3%	-1.6	-24.7	?	35.4
CCN(CC1COc2ccccc2O1)C(=O)CN1C(=O)NC(C)(c2ccccc2)C1=O (configuration not stated)	-1.8%	-20.3%	55.1*	-12.7	0.9%	?
Cc1noc(C)c1C(=O)N1CCC2(CCN(Cc3cc(C(F)(F)F)cc(C(F)(F)F)c3)CC2)CC1	.	?	.	.	23.1µM*	.
COc1ccccc1CNC(=O)c1cnc(N(C)C)nc1	-13.6%	?	2.9	.	?	.
COc1ccc(S(=O)(=O)N2CCCCCC2)cc1C(=O)N1CCN(C(C)=O)CC1	-2.1%	-7.0%	3.7	32.7	-1.3%	-11.8
C[C@@H](NC(=O)[C@@H]1CCCN1C(=O)[C@@H]1CCCN1C(=O)c1ccccc1)c1ccccc1	-3.5%	-18.3%	1.0	16.5	4.8%	10.4
Cc1cc(F)ccc1S(=O)(=O)NCC(c1ccco1)S(=O)(=O)c1cccs1 (configuration not stated)	1.9%	?	-3.3	.	?	.
c1ccc(CCNc2nc(-c3ccccn3)cs2)cc1	-1.6%	?	5.3	6.5	7.31µM*	0.0
COc1ccc(CN(C)CC(=O)NCC(=O)Nc2c(C)cccc2C)cc1	1.9%	-5.5%	-7.6	-3.5	-0.3%	11.7
O=C(Nc1ccc(S(=O)(=O)NC2CCCCC2)cc1)c1ccc(Br)o1	-1.3%	?	-2.6	-6.2	?	?
Cc1ccnc(NC(=O)Nc2ccc3c(c2)OCO3)c1	.	4.7%	1.2	2.8	16.3%	-15.1
CCc1cc2c(=O)c(-c3ccc4c(c3)OCCO4)coc2cc1OC(=O)c1ccco1	-4.8%	?	0.3	17.5	20.6µM*	-15.0
CNC[C@H](O)[C@@H](O)[C@H](O)[C@H](O)CO	.	-0.5%	8.2	.	-10.3%	.
